The record followed here is ChEMBL document CHEMBL4513216, “Probing the Open Global Health Chemical Diversity Library for Multistage-Active Starting Points for Next-Generation Antimalarials” (ACS Infect Dis, 2020).

The campaign covered roughly 69,000 compounds. About 8,600 (12%) showed an effect of 50% or more. For the sample, strong results were picked, then their nearest neighbours and some compounds at random.

The test system of this experiment is Plasmodium berghei. Nature of the experiment: Screen against P. berghei liver stage (PbLuc), transformed with Luciferase, at 10uM. Type of experiment: functional, HepG2. The conditions noted are these: tested at 10 uM.
Consider `O=C(NCC1CC1)[C@H]1CC[C@@H]2[C@@H](CCN2Cc2nccs2)O1`, for which the INHIBITION was found to be 46.1%.
The figure for `O=C(c1cnc(-c2cccnc2)nc1)N1CCSCC1` is 51.9%; for `CC(NC(=O)NC1CCN(Cc2ccccc2)CC1)c1nncn1C` (stereo not drawn) it is -12.3%.
`Cc1ccoc1C(=O)NCCOc1ccc(C(F)(F)F)cn1`: the INHIBITION stood at 31.7%.
The value for `Cc1ccc(CN2Cc3c(C(=O)N4CCOCC4)nn(C)c3C2)s1` was -17.1%; that for `Fc1ccc(CN2CCC3(CCN(Cc4nccs4)CC3)C2)cc1` was 21.7%; that for `N#Cc1ccc(C(=O)N2CCC(c3ncc[nH]3)CC2)cn1` was 51.2%.
The figure for `CCC(=O)N1CCC2(CC1)c1nc[nH]c1CCN2S(C)(=O)=O` is 1.81%.
The figure for `Cc1nn(C)c(C)c1S(=O)(=O)N1CC[C@H]2O[C@@H](C)C[C@H]2C1` is 17.4%.
Take `COc1ccccc1CC(=O)N1CCCC(n2nc(C)cc2C)C1` (stereo not drawn): the INHIBITION was 27.1%.
The value for `Cc1nn(-c2ccccc2)nc1C(=O)NCC(c1ccco1)N(C)C` (stereo not drawn) was 8.48%.
The figure for `NC(=O)CSc1nnc2n1N=CN(c1ccccc1F)C2` is -14.9%; for `COc1c(CNCCNC(=O)c2ccc(C)c(F)c2)c(C)nn1C` it is 11.2%.
The figure for `Cc1nccc(CNC(=O)NCCC(=O)N2CCCc3ccccc32)n1` is -15%; for `Cc1cccc(CNC2CC(=O)N(Cc3cccc(F)c3)C2)c1` (stereo not drawn) it is 13.87%.
`COc1cc(C)c(S(=O)(=O)NCc2cccnc2N(C)C)c(C)c1`: the INHIBITION turned out to be 61.7%.
The value for `CCOCC(O)CN1CCN(C(=O)c2cc(C)ccc2OC)CC1` (stereo not drawn) was -35.7%.
The figure for `Cc1ccc(N2CC3(COCCN(Cc4cnn(C)c4)C3)OCC2=O)s1` (stereo not drawn) is 31.7%; for `CCn1ccnc1CN1CCC(N(Cc2ncc(C)o2)C(C)=O)C1` (stereo not drawn) it is 48.2%.
The figure for `O=C(NCc1ccc(-n2cncn2)nc1)c1ccc2c(c1)CCC2` is -45.9%.
Take `Cc1nc(C(Cc2ccsc2)NC(=O)CCN2CCOCC2)sc1C` (stereo not drawn): the INHIBITION amounted to -11.95%.
The figure for `Fc1cccc(-c2noc3c2CN(Cc2cncn2C2CC2)CC3)c1` is 33.3%.
The value for `Cc1cnn(CC2CCCCN2CC(=O)Nc2cccnc2)c1` (stereo not drawn) was 33.4%.
The value for `COC(=O)C(NC(=O)c1cc(F)cc(F)c1)c1cccnc1` (stereo not drawn) was 55.4%; that for `Cc1ccc(C)c(OC2CCN(C(=O)NCC(=O)N3CCCC3)CC2)c1` was -29.5%.
Turning to `COc1ccc(NS(=O)(=O)C=c2[nH]c(=O)n3cccc3c2=O)cc1Cl`, the INHIBITION was 86.4%.
The value for `CC(C)N(C)CC(=O)N(C)C(c1cccc(F)c1)c1ccccn1` (stereo not drawn) was -55.4%; that for `CCOc1ccc(C(=O)CCC(=O)N(C)Cc2noc(C)n2)cc1C` was 11.9%; that for `Cc1nnc(NC(=O)CN2CCc3nn(C(C)C)c(=O)cc3C2)s1` was -18%.
Consider `CC(O)CN1CCN(C(=O)c2cc3ccccc3n2C)CC1` (stereo not drawn), for which the INHIBITION was 66.8%.
The value for `Cc1ccc(C(=O)N2CCC3(CC2)CC(c2cnn(C)c2)CO3)cn1` (stereo not drawn) was 39.2%.
For the molecule `Cc1nc(C2CCN(C(C)C)CC2)sc1Br`, the INHIBITION is recorded as 30.4%.
The value for `O=C(c1cnn[nH]1)N1CCCC1c1nc2cc(F)ccc2[nH]1` (stereo not drawn) was 11.8%.
As for `CCn1cc(NC(=O)NCCc2ccc3c(c2)OCO3)cn1`, the INHIBITION came out at -23.9%.
The value for `COCCO[C@H]1CCN(Cc2ccsc2)[C@H]1Cc1cccnc1` was -67.6%; that for `Cc1nccc(N[C@H]2CN(C(=O)CN3CCOCC3)C[C@@H]2C(C)C)n1` was 43.6%; that for `CCn1cnnc1C1CCN(C(=O)COc2ccccc2)CC1` was 53%.
`Cc1ccc(-c2ncc(C(=O)N3CCCN4CCC[C@H]4C3)c(O)n2)cc1`: the INHIBITION is 15.2%.
The figure for `COc1ccsc1C(=O)Nc1cc(CN2CCOCC2)ccc1C` is -29.4%; for `CC(Nc1nc2c(cnn2C)c(=O)[nH]1)c1ccccn1` (stereo not drawn) it is 30.9%; for `CSCCN1CCC(NC(=O)OC(C)(C)C)CC1` it is -19.7%.
The value for `O=C(c1cnco1)N1CCCC(Cc2nccs2)C1` (stereo not drawn) was 26.9%; that for `CCN1CCCC12CCN(Cc1cccnc1OC)CC2` was 42.3%; that for `CN(C)CCO[C@@H]1CC[C@H]2[C@H]1OCCN2C(=O)CCc1ccccc1` was 5.65%.
The value for `CC[C@H](C)Nc1nccc(-c2cnc3sc(C)cn3c2=O)n1` was 39.7%.
On to `Cc1ccc(N2CCCc3sc(C(=O)NCc4cccnc4)nc32)nn1`, for which the INHIBITION is on record as 63.5%.
The value for `Cc1cc(C(=O)NCCN2CCCCCC2)nn1C(C)(C)C` was 76.6%; that for `O=C(N[C@@H]1CN(c2ncccn2)C[C@@H]2CCCO[C@@H]21)c1ccncc1` was 35.8%.
The figure for `O=C(CCc1nccs1)N1CCN(c2cccnn2)CC1` is 1.77%.
The figure for `COc1cc(N2CCC3(CC2)CC(N2CCOCC2)C3)ncn1` is 0.112%; for `N#Cc1ccccc1CN1C[C@H]2CC[C@@H](C1)N(CC1CC1)C2=O` it is 25.1%.
Regarding `O=C1NC2(Cc3ccccc31)CN(CC1CCNC1)C2` (stereo not drawn), the INHIBITION turned out to be 46.6%.
As to `Cc1cc(C(=O)NCCc2cn3nc(C)sc3n2)c(C)o1`, the INHIBITION is on record as -98.6%.
